PubChem BioAssay (NCI)
Where “and” joins values, the source holds several entries; their conditions need not be identical. Equal entries are not always repeated. This is part of a sample that, as a whole, favours compounds with a hit. Of some 79,000 tested, about 15% had one in any assay. A structure can be active in one record and inactive in another. Calls of active or inactive are those of the source. No stated cut-off is given here; in the data, active means growth inhibition above about 70%; inactive means the rest.

Assay: NCI Yeast Anticancer Drug Screen. Data for the bub3 strain (AID 167)
Settings: S. cerevisiae bub3 mutant strain, stronger effect = higher value
Description: Growth inhibition of yeast strains with defined genetic alterations is measured as a screen for potential anti-cancer activity. Selected strains with alterations in DNA damage repair or cell cycle control were exposed to compounds and growth inhibition was measured relative to vehicle treated controls. The strain used in this assay is bub3

[1] = at 5.0 µM (retest, dose inferred, filed as 0.5)
[2] = at 50.0 µM (retest, dose inferred, filed as 5.0)

| Compound | growth inhibition (at 1.2 µM) | growth inhibition (at 3.7 µM) | growth inhibition [1] | growth inhibition (at 11.0 µM) | growth inhibition (at 33.0 µM) | growth inhibition [2] | growth inhibition (at 50.0 µM) | growth inhibition (at 100.0 µM) |
| --- | --- | --- | --- | --- | --- | --- | --- | --- |
| O=C(O)CNC(=S)Nc1ccccc1 | -46% (inactive) | -39% (inactive) | 6% (inactive) | -15% (inactive) | 49% (inactive) | 85% (active) | 8.5% (inactive) and 53.4% (inactive) | 89% (active) |
| Cc1nc2c(Br)cc(Br)cc2c(=O)n1-c1ccccc1NC1OCC(O)C(O)C1O (stereo not given) | 11% (inactive) | 5% (inactive) | 20% (inactive) and 14% (inactive) | 8% (inactive) | 47% (inactive) | 92% (active) and 51% (inactive) | 97.2% (active) and 78.4% (active) | 96% (active) |
| CC(=O)OC1CC2C(C)(C)C(=O)C=C[C@]2(C)C2CCC3(C)C(=CCC3[C@H](CO)C[C@H](O)C(=O)C(C)(C)O)[C@]12C (stereo not given in full) | -24% (inactive) | -35% (inactive) | 13% (inactive) | -41% (inactive) | -29% (inactive) | 50% (inactive) | 38.1% (inactive) | 78% (active) |
| COC(=O)Oc1cc(Cl)c(Cl)cc1Cl | 1% (inactive) | 3% (inactive) | 12% (inactive) | 1% (inactive) | 3% (inactive) | 4% (inactive) | 36% (inactive) | 3% (inactive) |
| O=C1Nc2ccc(Br)cc2C1=Nc1ccc2c(c1)OCO2 | -26% (inactive) | -22% (inactive) | 30% (inactive) | -17% (inactive) | 2% (inactive) | 73% (active) | 52.5% (inactive) | 86% (active) |
